# Activity calls are given as the source filed them.
# Key:
# Albumin (Bos taurus) = Albumin (Bos taurus) (UniProt P02769); assay: bovine serum albumin binders on microarray, profiling panel, artefact control for SMM control protein annotation, biochemical, small-molecule microarray, Alexa647 label, 635/667 nm fluorescence (AID 1118); conditions: BSA-A647 binding, fluorescence 635 nm, higher = more signal;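 also: score merges 667 nm emission intensity and signal-to-noise per printed compound spot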
# [1] = small-molecule microarray binders of probe aXIP, primary screen, biochemical, NeuroSMM set, 635/667 nm fluorescence (AID 1119); conditions: higher = more signal, called active from +8 up or from −8 down;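 also: probe is the protein aXip251-270 applied at 1 µg/mL to compound-printed slides; binding of probe to printed compounds measured as 667 nm fluorescence plus signal to noise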
# [2] = small-molecule binders of probe aNOTCH3, primary screen, biochemical, small-molecule microarray, 635/667 nm fluorescence (AID 1120); conditions: higher = more signal;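 also: probe is a biotin-tagged antibody raised against NOTCH3 rather than NOTCH3 protein; score merges spot fluorescence near 667 nm with spot signal to noise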
# [3] = small-molecule binders of probe aNOTCH2, primary screen, biochemical, small-molecule microarray, 635/667 nm fluorescence (AID 1121); conditions: higher = more signal;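 also: score merges feature fluorescence read at 667 nm with its signal to noise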
# [4] = molecular target: Carbonic anhydrase 2 (Homo sapiens) (UniProt P00918); assay: CAII small-molecule binders, profiling panel, biochemical, small-molecule microarray, Alexa647-labelled CAII (AID 1122); conditions: CAII-A647 binding fluorescence, higher = more signal
# [5] = COS7 lysate on small-molecule microarray, probe aHis, 635 nm (AID 1123); conditions: COS7 cell lysate, fluorescence, higher = more signal;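 also: z-score combines 667nm fluorescence intensity with signal-to-noise per printed compound spot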
# [6] = compound binding in COS7 lysate, probe aLAP1, primary screen, cell lysate, small-molecule microarray (AID 1124); conditions: probe aLAP1, fluorescence, higher = more signal;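 also: lysate comes from COS7 cells expressing LAP1 and is applied at 0.3 µg/mL; score merges spot fluorescence near 667 nm with signal-to-noise over triplicate slides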
# Sam68 (KHDRBS1) = assay: Sam68 small-molecule binders, primary screen, biochemical, small-molecule microarray, 635 nm fluorescence (AID 1125); conditions: small-molecule microarray binding, higher = more signal;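 also: score merges 667 nm channel intensity with signal to noise over triplicate slides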
# [7] = tested on: Chordin-like protein 2 (CHRDL2); assay: CHRDL2 small-molecule binders, primary screen, biochemical, small-molecule microarray, 635 nm fluorescence (AID 1126); conditions: small-molecule microarray binding, fluorescence 635 nm; higher = more signal;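 also: printed compound slides probed with Chrdl2 protein at 4 µg/mL for 1 h at 4 C; score merges 667 nm emission intensity with signal to noise over three replicate slides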
# [8] = molecular target: Concanavalin-A (Canavalia ensiformis) (UniProt P02866); assay: ConA small-molecule binders, primary screen, artefact control for SMM control protein annotation, biochemical, small-molecule microarray, Alexa647 label, 635 nm (AID 1127); conditions: ConA-A647 binding fluorescence, higher = more signal;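 also: z combines 667 nm emission intensity with signal-to-noise across three replicate slides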
# [9] = anti-His antibody binders, primary screen, artefact control for SMM control protein annotation, biochemical, small-molecule microarray, 635 nm fluorescence (AID 1128); conditions: anti-His Alexa647 antibody binding, higher = more signal;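 also: score merges feature fluorescence with signal-to-noise for each printed compound spot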
# [10] = tested on: Human papillomavirus type 1a E7 protein (residues 1-88); assay: HPV1a E7 small-molecule binders, primary screen, biochemical, small-molecule microarray, residues 1-88, 635 nm (AID 1129); conditions: small-molecule microarray binding, fluorescence 635 nm; higher = more signal
# [11] = molecular target: Focal adhesion kinase 1 (Homo sapiens) (UniProt Q05397); assay: small-molecule microarray binders of FAK, primary screen, biochemical, 635/667 nm fluorescence, BSA, DTT (AID 1130); conditions: PTK2 binding, 635 nm fluorescence, higher = more signal;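 also: composite of spot emission at 667 nm and signal to noise over triplicate slides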
# [12] = tested on: Fibrinogen (Alexa647-labelled); assay: fibrinogen binders on compound microarrays, profiling panel, artefact control for SMM control-protein annotation, biochemical, small-molecule microarray, 635/667 nm fluorescence (AID 1131); conditions: fibrinogen-A647 binding fluorescence, higher = more signal;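 also: z-score merges 667 nm fluorescence with per-spot signal-to-noise over triplicate slides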
# [13] = molecular target: Follistatin (Homo sapiens) (UniProt P19883); assay: follistatin binders on small-molecule microarrays, primary screen, biochemical, small-molecule microarray, 635/667 nm fluorescence (AID 1132); conditions: FST binding, 635 nm fluorescence, higher = more signal
# [14] = molecular target: Fibroblast growth factor 2 (Homo sapiens) (UniProt P09038); assay: FGF2 binders on small-molecule microarrays, primary screen, biochemical, small-molecule microarray, 635/667 nm fluorescence (AID 1133); conditions: small-molecule microarray binding, FGF2, fluorescence 635/667; higher = more signal
# [15] = mitochondrial membrane potential change in A549 cells, profiling panel, cell-based, JC-1 fluorescence, basal, 24 h, 100 nL (AID 1138); conditions: higher = more signal;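 also: A549 lung adenocarcinoma cells under basal conditions with no added stimulus; test concentration not given here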
# Lefty1 = Lefty1 binders on small-molecule microarrays, primary screen, biochemical, small-molecule microarray, 635/667 nm fluorescence (AID 1139); conditions: small-molecule microarray binding, fluorescence 635/667; higher = more signal
# [16] = tested on: wheat germ agglutinin (Triticum aestivum), Alexa647-labelled; assay: wheat germ agglutinin binders on compound microarrays, profiling panel, artefact control for SMM control-protein annotation, biochemical, small-molecule microarray, 635/667 nm fluorescence (AID 1140); conditions: WGA-A647 binding, 635 nm fluorescence, higher = more signal;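 also: score merges 667 nm feature emission with signal to noise over triplicate slides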
# [17] = molecular target: Luciferin 4-monooxygenase (Photinus pyralis) (UniProt P08659); assay: firefly luciferase enzyme inhibitors, primary screen, biochemical, luminescence, purified enzyme, 2006 set (AID 1141); conditions: SteadyGlo luminescence, 30 min, higher = more signal, called active from +8 up or from −8 down;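 also: cell-free assay with purified firefly luciferase at 100 ng per well in PBS; test concentration not given here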
# Sequence of Luciferin 4-monooxygenase (Photinus pyralis) (P08659 whole entry, looked up): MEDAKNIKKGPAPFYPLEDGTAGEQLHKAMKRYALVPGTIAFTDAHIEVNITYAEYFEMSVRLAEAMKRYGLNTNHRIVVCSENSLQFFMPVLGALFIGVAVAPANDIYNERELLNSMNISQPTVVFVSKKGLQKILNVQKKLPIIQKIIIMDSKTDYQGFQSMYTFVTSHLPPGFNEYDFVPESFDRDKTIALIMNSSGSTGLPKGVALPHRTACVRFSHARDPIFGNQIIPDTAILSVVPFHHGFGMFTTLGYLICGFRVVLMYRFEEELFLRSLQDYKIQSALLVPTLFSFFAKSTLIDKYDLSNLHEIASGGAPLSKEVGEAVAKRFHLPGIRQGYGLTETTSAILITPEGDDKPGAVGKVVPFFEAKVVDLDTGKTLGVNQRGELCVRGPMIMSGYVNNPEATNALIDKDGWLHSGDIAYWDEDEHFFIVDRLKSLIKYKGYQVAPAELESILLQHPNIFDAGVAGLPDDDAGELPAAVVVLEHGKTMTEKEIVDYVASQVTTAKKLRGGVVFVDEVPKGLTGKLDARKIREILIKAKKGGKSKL
# Sequence of Fibroblast growth factor 2 (Homo sapiens) (P09038 whole entry, looked up): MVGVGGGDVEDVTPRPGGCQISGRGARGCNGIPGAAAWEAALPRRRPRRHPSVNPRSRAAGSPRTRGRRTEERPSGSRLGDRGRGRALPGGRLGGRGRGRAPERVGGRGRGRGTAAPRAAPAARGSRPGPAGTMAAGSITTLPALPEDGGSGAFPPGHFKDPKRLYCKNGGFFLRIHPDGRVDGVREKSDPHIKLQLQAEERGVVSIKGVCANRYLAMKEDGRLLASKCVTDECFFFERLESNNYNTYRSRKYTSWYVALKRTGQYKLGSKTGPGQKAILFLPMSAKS
# Sequence of Concanavalin-A (Canavalia ensiformis) (P02866 whole entry, looked up): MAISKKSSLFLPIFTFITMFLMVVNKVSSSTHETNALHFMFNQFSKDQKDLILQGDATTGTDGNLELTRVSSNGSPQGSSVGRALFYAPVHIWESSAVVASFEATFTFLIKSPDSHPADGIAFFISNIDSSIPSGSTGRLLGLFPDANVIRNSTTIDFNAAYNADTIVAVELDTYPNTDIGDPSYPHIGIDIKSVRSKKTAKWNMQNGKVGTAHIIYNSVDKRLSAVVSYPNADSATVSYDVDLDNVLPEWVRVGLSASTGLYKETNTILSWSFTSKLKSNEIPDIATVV
# Sequence of Follistatin (Homo sapiens) (P19883 whole entry, looked up): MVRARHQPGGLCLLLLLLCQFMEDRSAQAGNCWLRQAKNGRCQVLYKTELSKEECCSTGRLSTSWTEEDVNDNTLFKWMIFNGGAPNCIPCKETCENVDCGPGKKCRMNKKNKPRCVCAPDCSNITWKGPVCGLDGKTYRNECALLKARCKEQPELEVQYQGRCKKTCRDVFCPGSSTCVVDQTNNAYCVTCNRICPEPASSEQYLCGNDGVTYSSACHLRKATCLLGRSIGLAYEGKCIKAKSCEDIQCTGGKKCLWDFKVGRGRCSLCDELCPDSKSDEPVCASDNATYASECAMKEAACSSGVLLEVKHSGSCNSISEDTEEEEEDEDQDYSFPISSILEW
# Sequence of Focal adhesion kinase 1 (Homo sapiens) (Q05397 whole entry, looked up): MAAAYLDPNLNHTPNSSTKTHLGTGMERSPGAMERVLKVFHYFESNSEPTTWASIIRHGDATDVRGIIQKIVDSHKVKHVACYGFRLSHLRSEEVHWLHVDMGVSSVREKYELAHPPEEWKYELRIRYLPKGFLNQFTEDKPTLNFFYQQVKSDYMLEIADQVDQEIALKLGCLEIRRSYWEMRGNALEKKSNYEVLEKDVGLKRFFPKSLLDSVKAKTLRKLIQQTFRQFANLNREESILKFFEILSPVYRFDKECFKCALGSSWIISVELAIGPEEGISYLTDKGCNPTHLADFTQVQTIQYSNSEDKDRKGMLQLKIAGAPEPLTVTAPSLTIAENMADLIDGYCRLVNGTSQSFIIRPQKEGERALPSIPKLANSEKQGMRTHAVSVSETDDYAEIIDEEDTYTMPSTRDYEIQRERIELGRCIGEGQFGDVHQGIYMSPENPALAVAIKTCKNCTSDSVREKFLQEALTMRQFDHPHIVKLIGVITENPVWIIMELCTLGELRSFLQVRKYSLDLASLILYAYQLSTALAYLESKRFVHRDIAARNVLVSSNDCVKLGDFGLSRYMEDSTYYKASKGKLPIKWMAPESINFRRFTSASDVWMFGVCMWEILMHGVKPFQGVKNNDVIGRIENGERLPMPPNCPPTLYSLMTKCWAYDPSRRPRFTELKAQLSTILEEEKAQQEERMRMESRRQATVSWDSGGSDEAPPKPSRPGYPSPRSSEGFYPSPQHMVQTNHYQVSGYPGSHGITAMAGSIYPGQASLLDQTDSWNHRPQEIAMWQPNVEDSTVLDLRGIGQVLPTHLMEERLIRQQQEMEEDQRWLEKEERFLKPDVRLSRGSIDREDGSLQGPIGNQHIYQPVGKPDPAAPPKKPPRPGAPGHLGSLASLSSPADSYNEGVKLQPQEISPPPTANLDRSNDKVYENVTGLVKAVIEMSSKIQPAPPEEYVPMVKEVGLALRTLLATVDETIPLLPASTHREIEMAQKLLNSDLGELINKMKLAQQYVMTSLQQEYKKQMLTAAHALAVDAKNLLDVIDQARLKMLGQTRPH
# Sequence of Albumin (Bos taurus) (P02769 whole entry, looked up): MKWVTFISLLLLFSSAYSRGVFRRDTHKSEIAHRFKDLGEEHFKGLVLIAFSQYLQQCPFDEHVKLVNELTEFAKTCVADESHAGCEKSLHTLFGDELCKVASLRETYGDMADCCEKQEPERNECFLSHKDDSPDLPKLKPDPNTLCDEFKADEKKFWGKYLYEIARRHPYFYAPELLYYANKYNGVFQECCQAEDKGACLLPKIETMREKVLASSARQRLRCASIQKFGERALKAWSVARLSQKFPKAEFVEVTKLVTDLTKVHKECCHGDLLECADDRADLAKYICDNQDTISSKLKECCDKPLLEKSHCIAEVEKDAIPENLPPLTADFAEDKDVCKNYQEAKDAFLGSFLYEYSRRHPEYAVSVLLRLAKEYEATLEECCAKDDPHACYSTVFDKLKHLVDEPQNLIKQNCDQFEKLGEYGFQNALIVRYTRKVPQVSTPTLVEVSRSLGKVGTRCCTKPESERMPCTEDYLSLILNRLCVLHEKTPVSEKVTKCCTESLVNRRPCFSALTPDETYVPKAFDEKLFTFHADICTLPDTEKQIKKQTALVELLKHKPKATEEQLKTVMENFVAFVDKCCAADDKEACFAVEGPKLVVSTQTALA
SMILES,composite z-score (Albumin (Bos taurus)),composite Z-score [1],composite z-score [2],composite z-score [3],composite z-score [4],composite z-score [5],composite z-score [6],composite z-score (Sam68 (KHDRBS1)),composite z-score [7],composite z-score [8],composite z-score [9],composite z-score [10],composite z-score [11],composite z-score [12],composite z-score [13],composite z-score [14],z-score [15],composite z-score (Lefty1),composite z-score [16],z-score [17]
O=C1NCC(=O)N2[C@@H]1C[C@@H](C(=O)O)[C@H]2c1ccc(O)cc1,-0.575,-0.0127 (inactive),0.0397,-0.14,0.165,2.25,0.0452,1.31,1.48,1.07,3.15,1.19,0.278,0.8,1.38,1.9,0.563,1.56,0.255,-0.504 (inactive)
CCOC(=O)C1=CC[C@@H](c2ccccc2)N(S(=O)(=O)c2ccc(C)cc2)C1,0.425,-0.0056 (inactive),0.283,-0.0176,0.38,0.522,0.786,0.143,0.565,-0.264,-0.416,0.968,0.478,-0.364,0.736,-0.103,0.747,-0.34,0.564,0.731 (inactive)
C=C1C2CC3C(=C4C(CO[C@@H]4[C@H]4CCCN4S(=O)(=O)c4ccccc4[N+](=O)[O-])C4C(=O)N(C)C(=O)C34)CC2C(=O)N1C (stereo not given in full),0.873,0.79 (inactive),0.0897,-0.078,0.155,0.5,-0.0918,-0.184,0.0301,0.131,-0.382,0.128,0.0722,0.412,0.482,0.425,0.225,0.218,0.337,0.101 (inactive)
C#CCNC(=O)[C@H](Cc1ccccc1)NC(=O)[C@@H](N=[N+]=[N-])C(C)C,0.51,-0.197 (inactive),-0.0431,-0.134,0.179,0.88,0.0338,1.01,0.747,0.584,0.141,0.873,0.146,0.694,0.127,0.524,0.332,0.343,0.349,-0.66 (inactive)
NC(=O)N1C(=O)C2C(C1=O)C1C=C(CCCO)C2C(c2cccs2)N1Cc1cc2c(cc1Br)OCO2 (stereo not given),0.429,-0.483 (inactive),-0.0328,-0.12,0.757,1.04,-0.0752,0.234,-0.663,0.827,2.23,-0.212,1.67,0.87,0.192,-0.681,0.707,0.574,0.851,-0.062 (inactive)
Cc1c(NC(=O)/C(C#N)=C/C=C/c2ccccc2[N+](=O)[O-])c(=O)n(-c2ccccc2)n1C,0.974,-0.148 (inactive),-0.0903,-0.0234,0.643,1.11,1.04,0.708,0.704,0.761,0.526,0.876,1.01,0.867,0.771,0.334,0.511,0.557,0.154,-4.64 (inactive)
C=C(CCCC)/C(=C/C[C@@H](OC(=O)c1ccncc1)c1cccc(OCCO)c1)c1cnc2ccccc2c1,0.413,0.815 (inactive),0.272,-0.0495,0.893,1.04,0.327,1.16,1.54,1.1,0.65,0.539,0.0663,0.832,1.5,1.74,1.14,1.6,0.871,-1.63 (inactive)
CC(C)C(CO)N1C(=O)[C@]2(C)C3C(=O)OCCC/C=C\[C@H]3OC23C=CCN(c2ccc(Cl)cc2)C(=O)[C@@H]13 (stereo not given in full),-0.187,-0.132 (inactive),-0.157,-0.164,0.853,3.39,0.32,0.36,-0.883,-0.522,-0.0262,-0.456,0.118,-0.809,-0.223,-0.815,0.612,0.211,-0.367,-0.657 (inactive)
CCCC[C@@H]1C[C@H]1[C@@H](NC(=O)c1ccccc1)c1ccc(Cl)cc1,-0.413,0.0169 (inactive),-0.414,-0.179,-0.527,0.847,-0.905,-1.35,-2.74,-1.6,-0.0782,-1.52,0.528,-2.07,-2.37,-1.9,1.66,-2.22,-1.6,0.923 (inactive)
C[C@H]1C2=C3C(CC[C@H]4C(OCc5ccc(F)cc5C(F)(F)F)OC[C@](C)([C@@H]34)N(C(=O)OC(C)(C)C)C2)C2COC(=O)OCC21 (stereo not given in full),0.963,-0.0452 (inactive),0.242,0.183,0.754,2.93,0.399,1.31,-1.67,1.1,2.42,1.16,1.46,0.96,0.856,-1.5,1.75,-0.225,0.792,1.85 (inactive)
Cc1ccc(S[C@]2(C(=O)NCC(F)(F)F)CC(=O)N(Cc3ccccc3)[C@@H]2c2ccc(CO)cc2)cc1,-0.597,0.363 (inactive),-0.115,-0.119,0.699,0.973,-0.0477,0.619,-1.23,-0.643,-0.951,0.389,-0.0414,-1.16,-0.739,-0.683,-0.483,-0.758,-0.693,0.519 (inactive)

# Source: PubChem BioAssay
